Values joined by “and” are separate entries in the source; they are usually repeats but may differ in a detail not shown here. Equal values may be shown once. Records with an inconclusive call do not appear. Active and inactive are the calls of the source. Unless noted, calls come from the whole dose curve; as a rule, active = well fitted curve in the direction sought with a large enough effect; inconclusive = small, poorly fitted or top-dose-only effect, or another doubt; inactive = no such curve, though single readings can be large; an effect the other way counts as inactive or inconclusive.
How the values were obtained:
[1] = S16 Schwann cell viability assay (CellTiter-Glo assay) (AID 624031);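 note: cellular ATP luminescence as a viability measure; plate controls were DMSO-treated cells for no effect and cell-free wells for full effect; nearly all actives have a fitted effect of over 70% in size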
In short: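 Native S16 Schwann cells (rat), serum-containing medium, overnight attachment then 24 h drug exposure at 37 °C/5% CO2. CellTiter-Glo ATP signal; normalized to cell-free and vehicle wells.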

[2] = target: Glutaminase kidney isoform, mitochondrial (Homo sapiens) (UniProt O94925); assay: qHTS for Inhibitors of Glutaminase (GLS): LOPAC Validation (AID 624146);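 note: glutamate product detected by oxidase and peroxidase coupled Amplex red fluorescence gain; % is set by controls: 0 for no effect and ±100 for the full control effect; nearly all actives have a fitted effect of over 60% in size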
In short: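 Compounds were pin-transferred onto hKGA, after which L-glutamine (1 mM solution) and a detection mix of glutamate oxidase, HRP and Amplex Red were added. Initial and 30 min RT fluorescence reads were collected.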

[3] = qHTS of Trypanosoma Brucei Inhibitors: LOPAC Validation (AID 624147); note: 0% is about no effect
In short: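 In this concentration-response screen, enzyme-free wells defined baseline while DMSO plates tracked drift. Each reaction combined TbPYK, substrate, compound and 130 uM ADP for 45 min at room temperature. Kinase-Glo Plus luminescence gave the signal.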

[4] = target: Glucagon-like peptide 1 receptor (Homo sapiens) (UniProt P43220); assay: qHTS of GLP-1 Receptor Agonists: LOPAC Validation (AID 624148);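 note: luminescence from a luciferase reporter switched on by cAMP; 0% is about no effect; higher luminescence signal means agonism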
In short: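 Agonism scored as increased luciferase luminescence driven by cAMP in HEK293 clones carrying GLP-1R. Cells settled 12 hours, received compound for 4-6 hr at 37 deg C, 5% CO2, and were read after 12 min detection reagent at RT.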

[5] = qHTS of Nrf2 Activators: LOPAC Validation (AID 624149); note: 0% is about no effect
In short: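 ARE reporter activation measured in AREc32 firefly luciferase cells after 24 hr compound exposure; Steady-Glo luminescence.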

[6] = HTS Assay for Allosteric Antagonists of the Human D2 Dopamine Receptor: Hit Validation in HTRF (AID 624455);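 note: stable D1 dopamine receptor cell line scored for blocking the D1 response; % is set by controls: 0 for no effect and ±100 for the full control effect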
In short: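 Signal from an HTRF read-out in D1-expressing stable cells gave hit activity as inhibition of the D1 response.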

[7] = qHTS assay for small molecule activators of the p53 signaling pathway (AID 651743; active = well fitted activation curve with a large enough effect in the signal ratio, not every such curve was filed as active; the % refers to the signal ratio; note: % of control where 0% means no effect); conditions: HCT-116 p53RE-bla, beta-lactamase FRET ratio, 16 h; activation: stronger effect = higher value
In short: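 Screen for p53 pathway agonists uses stably transfected p53RE-bla HCT-116 cells, 4,000 per well, treated 16 h at 37 C with compounds in DMSO.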

[8] = qHTS assay for small molecule activators of the nuclear factor-kappa B (NF-kB) signaling pathway (AID 651749; active = well fitted activation curve with a large enough effect in the signal ratio; the % refers to the signal ratio; note: % of control where 0% means no effect); conditions: NF-kB-bla ME-180 cells, beta-lactamase FRET ratio, 16 h; stronger effect = higher value
In short: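 Stably transfected ME-180 line; NF-kB response element upstream of beta-lactamase. Treatment: compound or DMSO, 16 hr. Detection: fluorescent FRET substrate.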

[9] = S16 Schwann cell PMP22 intronic element beta-lactamase assay (AID 624044; calls by dose curve;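 note: 0% = DMSO and -100% = potassium clavulanate positive control; nearly all actives have a fitted effect of over 15% in size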)
In short: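 Rat S16 Schwann cells with beta-Lac driven by a PMP22 intronic element, compound-treated 24 h at 37 °C. LiveBLAzer FRET B/G read: 460 nm normalized to potassium clavulanate vs DMSO; 535 nm FRET as viability; concentration-effect curves classified.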

[10] = Cytotoxicity counterscreen for NFkB agonists and antagonists (AID 624476); note: potency is the fitted concentration of half-maximal effect
[11] = qHTS Assay for Identification of Small Molecule Agonists for NFkB Signaling Pathway. (AID 624478);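 note: compounds tested together with TNF alpha at its EC50 of 10 pM; 0% is about no effect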
In short: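 Cells carrying an NFkB response element-driven beta-lactamase gene are co-treated with compound and 10 pM TNF alpha for 5 h, and reporter activity is then read as 460 and 530 nm fluorescence.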

[12] = qHTS Assay for Identification of Small Molecule Antagonists for NFkB Signaling Pathway. (AID 624479; calls by dose curve;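 note: pathway stimulated with TNF alpha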; note: potency is the fitted concentration of half-maximal effect)
[13] = Cell Proliferation Assay against the TMD8 Cell Line (AID 651645); conditions: TMD8 DLBCL cell line proliferation/viability; at 46.1 µM (top of the series) unless noted;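 note: cells exposed to compound for 48 h before reading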
In short: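 Cell viability of the ABC DLBCL line TMD8 is measured by CellTiter-Glo luminescence following a 48-hour incubation with compound. Percent activity uses DMSO as 100% and 9.2 uM bortezomib (final) as 0%.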

[14] = Cell Proliferation Assay against the HBL1 Cell Line (AID 651646); conditions: HBL1 DLBCL cells; at 46.1 µM (top of the series) unless noted;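 note: cells exposed to compound for 48 h before reading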
In short: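 Luminescent ATP read-out (CellTiter-Glo) after 48 h compound exposure of HBL1 cells at 37 °C; percent activity was scaled between DMSO as 100% and 9.2 uM bortezomib (final) as 0%.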

[15] = Cell Proliferation Assay against the TMD8 Cell Line (Caspase readout at 16 hrs) (AID 651712)
In short: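 Apoptotic response of TMD8 cells was judged from caspase 3/7 activation following a 16 hour compound incubation at 37 °C. Luminescent signal was converted to percent activity, with DMSO set as 0% and 9.2 uM final bortezomib as 100%.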

[16] = Cell Proliferation Assay against the TMD8 Cell Line (Caspase readout at 8 hrs) (AID 651713)
In short: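 Percent activity derived from Caspase-Glo signal, DMSO set to 0% and bortezomib (9.2 uM final) to 100%. TMD8 cells were exposed to compound for 8 h in RPMI with 5% FBS.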

[17] = target: Tumor necrosis factor (Homo sapiens) (UniProt P01375); assay: qHTS assay to identify small molecules that stimulate Tumor Necrosis Factor-alpha (TNF-alpha) secretion (AID 651757; active = well fitted curve in the direction sought with a large enough effect in the signal ratio; the % refers to the signal ratio; note: 0% is about no effect)
In short: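 Secreted TNF-alpha from compound-treated THP-1 cells (17 hrs, 37 C) was quantified with a homogeneous time-resolved fluorescence antibody assay.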

[18] = qHTS assay for small molecule disruptors of the mitochondrial membrane potential - 1 hr assay (AID 651754; calls by dose curve; note: % is set by controls: 0 for no effect and ±100 for the full control effect; nearly all actives have a fitted effect of over 35% in size)
In short: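 Steps: seed HepG2 cells and let attach overnight; pin-transfer compound or vehicle; incubate 1 hr at 37C; add Mito-MPS dye for 30 min; read two-channel fluorescence for monomer and aggregate forms.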

[19] = qHTS assay for small molecule disruptors of the mitochondrial membrane potential - 5 hr assay (AID 651755; calls by dose curve; note: % is set by controls: 0 for no effect and ±100 for the full control effect; nearly all actives have a fitted effect of over 40% in size)
In short: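 HepG2, 2,000 cells/well, overnight attach; cpd or DMSO 5 hr, 37C/5% CO2; Mito-MPS 30 min 37C; fluor 490/535 + 540/590 nm.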

[20] = qHTS assay to identify small molecules that stimulate interleukin-8 (IL-8) secretion (AID 651758; active = well fitted activation curve with a large enough effect in the signal ratio; the % refers to the signal ratio; note: 0% is about no effect)
In short: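 Secreted IL-8 measured by TR-FRET sandwich (cryptate and XL665 antibodies) from THP-1 cells exposed to compound overnight (16 hrs, 37 C).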

Chain of Glucagon-like peptide 1 receptor (Homo sapiens) (P43220 whole entry, looked up): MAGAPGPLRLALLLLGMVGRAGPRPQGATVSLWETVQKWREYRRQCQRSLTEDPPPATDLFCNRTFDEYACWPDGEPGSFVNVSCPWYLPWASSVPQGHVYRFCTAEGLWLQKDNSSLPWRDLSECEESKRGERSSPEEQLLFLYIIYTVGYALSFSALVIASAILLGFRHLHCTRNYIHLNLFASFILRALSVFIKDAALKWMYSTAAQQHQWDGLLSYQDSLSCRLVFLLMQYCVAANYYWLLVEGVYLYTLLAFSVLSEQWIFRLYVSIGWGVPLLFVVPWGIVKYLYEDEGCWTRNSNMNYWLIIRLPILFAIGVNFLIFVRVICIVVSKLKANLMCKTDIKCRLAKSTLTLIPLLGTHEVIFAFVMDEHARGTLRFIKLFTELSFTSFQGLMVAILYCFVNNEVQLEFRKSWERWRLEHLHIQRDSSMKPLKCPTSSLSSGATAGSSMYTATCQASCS
Chain of Glutaminase kidney isoform, mitochondrial (Homo sapiens) (O94925 whole entry, looked up, canonical isoform): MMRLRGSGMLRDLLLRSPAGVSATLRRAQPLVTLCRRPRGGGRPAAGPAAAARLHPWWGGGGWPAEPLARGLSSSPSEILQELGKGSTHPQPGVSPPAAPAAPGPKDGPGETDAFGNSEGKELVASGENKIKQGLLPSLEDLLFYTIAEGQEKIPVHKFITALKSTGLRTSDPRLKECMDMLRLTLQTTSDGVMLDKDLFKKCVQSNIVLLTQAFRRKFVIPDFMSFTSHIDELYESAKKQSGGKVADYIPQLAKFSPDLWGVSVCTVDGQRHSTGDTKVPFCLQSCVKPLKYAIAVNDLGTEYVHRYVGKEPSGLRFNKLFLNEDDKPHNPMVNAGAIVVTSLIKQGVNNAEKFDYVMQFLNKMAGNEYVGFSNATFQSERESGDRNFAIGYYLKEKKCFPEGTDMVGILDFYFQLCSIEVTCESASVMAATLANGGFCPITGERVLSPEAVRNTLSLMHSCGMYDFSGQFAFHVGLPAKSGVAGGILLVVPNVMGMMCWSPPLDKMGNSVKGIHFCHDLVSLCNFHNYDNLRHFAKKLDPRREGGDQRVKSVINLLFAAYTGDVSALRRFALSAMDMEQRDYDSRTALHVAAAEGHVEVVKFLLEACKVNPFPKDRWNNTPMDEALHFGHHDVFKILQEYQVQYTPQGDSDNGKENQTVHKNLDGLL
Chain of Tumor necrosis factor (Homo sapiens) (P01375 whole entry, looked up): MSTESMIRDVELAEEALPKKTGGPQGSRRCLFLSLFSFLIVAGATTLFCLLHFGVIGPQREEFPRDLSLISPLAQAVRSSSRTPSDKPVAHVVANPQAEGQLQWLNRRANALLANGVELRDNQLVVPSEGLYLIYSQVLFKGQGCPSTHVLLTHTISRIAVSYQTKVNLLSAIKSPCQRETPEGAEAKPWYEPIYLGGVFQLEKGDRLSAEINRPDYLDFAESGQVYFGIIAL

Cc1[nH]c(=O)c(C#N)cc1-c1ccncc1
inactive: Potency [1] | outcome [2] | outcome [3] | outcome [4] | outcome [5] | Potency [6] | activation [7] -6.25% | activation [8] -0.647%

CCCc1nn(C)c2c(=O)[nH]c(-c3cc(S(=O)(=O)N4CCN(C)CC4)ccc3OCC)nc12
106%: viability, percent of control [14]
102%: viability (% of control) [13]
inactive: Potency [1] | outcome [9] | Potency [10] | outcome [11] | Potency [12] | Potency [15] | Potency [16]

O=NN(CCCl)C(=O)NCCCl
inactive: Potency [1] | outcome [2] | outcome [3] | outcome [4] | outcome [5] | Potency [6] | activation [7] 14.7% | activation [8] -1.3%

CCCCNc1cc(C(=O)O)cc(S(N)(=O)=O)c1Oc1ccccc1
inactive: Potency [1] | outcome [9] | outcome [2] | outcome [3] | outcome [4] | outcome [5] | Potency [6]

Nc1ccc(S(=O)(=O)Nc2ccnn2-c2ccccc2)cc1
inactive: Potency [1] | outcome [9] | outcome [2] | outcome [3] | outcome [4] | outcome [5] | Potency [6]

O=c1n(CCCN2CCN(c3cccc(Cl)c3)CC2)nc2ccccn12
inactive: Potency [1] | outcome [2] | outcome [3] | outcome [4] | outcome [5] | Potency [6]

CC(C)NCC(O)COc1ccc(COCCOC(C)C)cc1 (centres undefined)
inactive: Potency [1] | outcome [2] | outcome [3] | outcome [4] | outcome [5] | Potency [6]

O=c1[nH]cnc2[nH]ncc12
inactive: Potency [1] | outcome [2] | outcome [3] | outcome [4] | outcome [5] | Potency [6] | activation [8] 1.17% | outcome [17]

NS(=O)(=O)c1cc2c(cc1Cl)NC=NS2(=O)=O
inactive: Potency [1] | outcome [9] | outcome [2] | outcome [3] | outcome [4] | outcome [5] | Potency [6] | activation [7] -2.13% | activation [8] -0.0978% | outcome [18] | outcome [19] | outcome [20]

NCCCC(N)(C(=O)O)C(F)F (centres undefined)
inactive: Potency [1] | outcome [9] | outcome [2] | outcome [3] | outcome [4] | outcome [5] | Potency [6]

N#Cc1ccc(C(c2ccc(C#N)cc2)n2cncn2)cc1
71.5%: viability (% of control) [13]
110%: viability, percent of control [14]
inactive: Potency [1] | outcome [9] | Potency [10] | outcome [11] | Potency [12] | Potency [15] | Potency [16]

CC(=O)Oc1ccccc1C(=O)O
inactive: Potency [1] | outcome [9] | outcome [2] | outcome [3] | outcome [4] | outcome [5] | Potency [6] | activation [7] -2.89% and -7.19% and 1.5% | activation [8] -1.39% and 0.118% and -2.43% | outcome [18] | outcome [19] | outcome [17]

CCc1ccc(CCOc2ccc(CC3SC(=O)NC3=O)cc2)nc1 (centres undefined)
79.6%: viability (% of control) [13]
77.7%: viability, percent of control [14]
active: Potency [12] 16.8 µM
inactive: Potency [1] | outcome [9] | Potency [10] | outcome [11] | Potency [16]

Cc1[nH]c(=O)c(C#N)cc1-c1ccc2nccn2c1
104%: viability (% of control) [13]
78.9%: viability, percent of control [14]
inactive: Potency [1] | outcome [3] | outcome [4] | outcome [5] | Potency [6] | Potency [10] | outcome [11] | Potency [12] | Potency [16]

OC[C@H](Cc1ccccc1)Nc1nc(Oc2ccc3c(c2)CCC3)nc2c1ncn2Cc1ccc(-c2ccccc2)cc1
54.4%: viability (% of control) [13]
35.2%: viability, percent of control [14]
inactive: Potency [10] | outcome [11] | Potency [12]

Cc1c(CN2CCN(C(=O)C(C)C)CC2)sc2c(N3CCOCC3)nc(-c3cnc(N)nc3)nc12
active: Potency [10] 0.148 µM
inactive: outcome [11] | Potency [12]
3.51%: viability (% of control) [13]
45.6%: viability, percent of control [14]

CCN(CC)CCCC(C)Nc1ccnc2cc(Cl)ccc12 (centres undefined)
inactive: outcome [2] | outcome [3] | outcome [4] | outcome [5] | Potency [6]

CC(C)(Sc1ccc(CCN(CCCCC2CCCCC2)C(=O)NC2CCCCC2)cc1)C(=O)O
active: Potency [10] 23.5 µM | Potency [12] 21.1 µM
inactive: outcome [2] | outcome [3] | outcome [4] | outcome [5] | Potency [6] | outcome [11] | Potency [15] | Potency [16] | activation [8] 7.6%
13.8%: viability, percent of control [14]
92.1%: viability (% of control) [13]

CCC(=O)N[C@H]1CC[C@H](C(=O)N(C)c2ccc(-c3nc4ccccc4o3)cc2)C1
77.3%: viability (% of control) [13]
inactive: Potency [10] | outcome [11] | Potency [12] | Potency [15] | Potency [16]
74.7%: viability, percent of control [14]

OC(CN1CCC(Cc2ccc(F)cc2)CC1)c1ccc(Cl)cc1 (centres undefined)
66.4%: viability, percent of control [14]
inactive: outcome [2] | outcome [3] | outcome [4] | outcome [5] | Potency [6] | Potency [10] | outcome [11] | Potency [12] | Potency [16]
74%: viability (% of control) [13]

OC(CCN1CCCCC1)(c1ccccc1)C1CC2C=CC1C2 (centres undefined)
inactive: outcome [2] | outcome [3] | outcome [4] | outcome [5] | Potency [6]

Cc1cc(-c2ccc(CC(=O)Nc3ccc(-c4cccnc4)cc3)cc2)ccn1
inactive: Potency [10] | outcome [11] | Potency [12]
62.3%: viability (% of control) [13]
101%: viability, percent of control [14]

O=C(Nc1nc2ccccc2n1CCN1CCOCC1)c1cccc([N+](=O)[O-])c1
inactive: outcome [2] | outcome [3] | outcome [4] | outcome [5] | Potency [6] | Potency [10] | outcome [11]
89.4%: viability, percent of control [14]
77.2%: viability (% of control) [13]
active: Potency [12] 2.66 µM
